Shown are actives, neighbours in structure and some others; about 3.5% of the full set was active somewhere.
GPR151 ag – activators of human GPR151, primary screen, cell-based, PathHunter beta-arrestin, luminescence | G-protein coupled receptor 151 (Homo sapiens), Q8TDV0 | activation, % at 11.2 µM | hit rate 1% among 650,000 | AID 1508602, 2020 | PathHunter beta-arrestin GPR151 cells; in the data active means activation above about 4.9%
FBW7 act – FBW7 E3 ligase activators, primary screen, biochemical, AlphaScreen, human | F-box/WD repeat-containing protein 7 (Homo sapiens), Q969H0 | normalized activity (activation), % at 26.1 µM | hit rate 0.13% among 650,000 | AID 1259310, 2017 | AlphaScreen FBW7–phospho-cyclin E peptide binding, activator screen; in the data active means normalized activity above about 1.9%;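 further: purified mutant Fbw7 with reduced substrate affinity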
Target sequence (Q969H0 whole entry, looked up): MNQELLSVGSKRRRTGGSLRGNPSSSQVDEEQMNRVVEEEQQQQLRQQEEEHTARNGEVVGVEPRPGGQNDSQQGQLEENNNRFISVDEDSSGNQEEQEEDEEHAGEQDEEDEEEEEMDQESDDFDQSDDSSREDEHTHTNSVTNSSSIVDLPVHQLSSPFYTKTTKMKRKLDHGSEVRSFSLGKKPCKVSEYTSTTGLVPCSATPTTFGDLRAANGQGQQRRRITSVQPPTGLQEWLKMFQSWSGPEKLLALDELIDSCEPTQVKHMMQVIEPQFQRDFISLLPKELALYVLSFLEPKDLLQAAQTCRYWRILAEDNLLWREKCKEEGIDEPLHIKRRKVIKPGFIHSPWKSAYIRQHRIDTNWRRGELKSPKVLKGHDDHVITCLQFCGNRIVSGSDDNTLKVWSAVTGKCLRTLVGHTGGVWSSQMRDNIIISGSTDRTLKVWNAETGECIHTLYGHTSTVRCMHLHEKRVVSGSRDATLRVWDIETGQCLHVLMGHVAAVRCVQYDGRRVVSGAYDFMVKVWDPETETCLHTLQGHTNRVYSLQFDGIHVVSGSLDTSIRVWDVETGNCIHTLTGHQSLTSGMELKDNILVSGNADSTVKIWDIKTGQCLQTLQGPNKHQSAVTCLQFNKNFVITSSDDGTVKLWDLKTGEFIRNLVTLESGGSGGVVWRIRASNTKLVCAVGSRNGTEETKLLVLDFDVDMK
MITF primary – MITF inhibitors, primary screen, biochemical, AlphaScreen, human; Microphthalmia-associated transcription factor (Homo sapiens), O75030; AlphaScreen MITF homodimerization, bead proximity signal; inhibition, % at 2.6 µM; hit rate 0.91% among 650,000; in the data active means inhibition above about 50%
TEAD-YAP inh – TEAD-YAP interaction inhibition, primary screen, TEAD-YAP interaction inhibitor project, luminescence, HEK-TIYL cells. hit rate 1.4% among 640,000. inhibition, % at 9.12 µM. TEAD-Gal4/YAP UAS-luciferase luminescence; in the data active means inhibition above about 32%
Numbers stand for hits; - = inactive; ! = not confirmed by another sample.

SMILES	GPR151 ag	FBW7 act	MITF primary	TEAD-YAP inh
CC(C)NC(=O)CN1C(=O)[C@@H]2CCCN2C(=O)c2ccccc21	-	-	-	-
O=[N+]([O-])c1ccc(CSc2nnc(Cc3ccccc3)o2)cc1	-	-	-	-
Cc1cc(=O)n(C)c(=O)n1Cc1ccccc1	-	-	-	-
O=C1CCCN1CCCNc1nc(Nc2ccc(-n3ccnc3)cc2)nc2c1ncn2-c1ccccc1	-	-	-	52
CC1(C)NC(=O)N(CC(O)COc2ccc(C3C=CCC3)cc2)C1=O (stereo not given)	-	-	-	-
CC1(C)CC(=O)C=C(NNC(=O)COc2ccccc2)C1	-	1.9!	-	-
CCC(C)c1ccc(N2C(=O)c3ccccc3NC2c2ccc(F)cc2)cc1 (stereo not given)	-	-	-	-
CC(=O)Nc1cccc(Oc2ccc3c(c2)C(=O)N(c2cccc(Oc4ccc(C)c(C)c4)c2)C3=O)c1	-	-	-	-
CCCNc1cc(C)nc(Oc2ccccc2)n1	-	-	-	80.3
O=C(Cc1ccc2c(c1)OCO2)Nc1cc(Nc2ccccc2-c2ncn[nH]2)c(C(F)(F)F)cn1	-	-	-	60
CCn1cc(C(=O)N2CCN(Cc3nc(-c4ccc(F)cc4)cs3)CC2)c(=O)c2ccc(C)nc21	-	-	-	61
O=C(Cc1ccc(N2CCC(NCCn3ccnc3)CC2)cc1)NCc1ccccc1	-	-	-	47
COc1cccc(/C=N/NC(=O)c2cc(-c3ccc(C)cc3)n[nH]2)c1	-	-	-	45
O=[N+]([O-])c1ccc2nc(-c3ccc(OC(F)F)cc3)cn2c1	-	-	-	45
Cc1ccccc1N1CCN(C2=NC(=O)/C(=C\c3ccccc3OC(C)C)S2)CC1	-	-	-	-
CCCCn1c(COc2ccccc2C)nnc1SCC(N)=O	-	-	-	-
COC1(OC)C2(Cl)C(Cl)=C(Cl)C1(Cl)C1C(=O)N(c3ccccn3)C(=O)C12 (stereo not given)	-	-	-	-
CN1CCN(c2cccc(-c3ccnc(Nc4ccc(-n5ccnn5)cc4)n3)c2)CC1	-	-	-	68
O=C(NC1CCCCC1)C(=S)NC1CCCC1	-	-	-	-
CCOC(=O)c1c(NC(=O)/C=C\C(=O)O)sc2c1CCC(CC)C2 (stereo not given)	-	-	-	43
NC(=O)c1ccc(-c2nc(NCc3nc4ccccc4[nH]3)c3ncn(-c4ccsc4)c3n2)cc1	-	-	-	83
CSc1nnc(-c2ccc(SC#N)cc2)o1	-	-	-	-
CCC(=O)Oc1ccc(-c2nc(-c3ccc(OC)cc3)no2)cc1	-	-	-	44
COc1ccc(/C=C2\SC(=S)N(CCC(=O)N3CCOCC3)C2=O)cc1	-	-	-	-
COc1ccc(-c2nc(Nc3ccc(N4CCOCC4)cc3)c3ncn(-c4ccsc4)c3n2)cc1	-	-	-	38.3
SMILES	GPR151 ag	FBW7 act	MITF primary	TEAD-YAP inh
CCOc1ccccc1NC(=O)Nc1cc(C)cn(Cc2ccc(C)cc2)c1=O	-	-	-	-
Cc1ccccc1OCC(=O)Nc1ccc(-c2cc3ccccc3oc2=O)c(C)c1	-	-	-	45
COc1cncc(-c2cnc3ccc(NC4CCOCC4)nn23)c1	-	-	-	42
CCOC(=O)N1CCN(c2c(N3CCN(c4ccc(F)cc4)CC3)c(=O)c2=O)CC1	-	-	-	-
O=C(Nc1ccc(C(F)(F)F)cc1)c1cc(S(=O)(=O)N2CCCC2)ccc1F	-	-	-	-
CN(Cc1ccccc1)c1nnc(NC(=O)NCc2ccccc2)s1	-	-	-	47
Cc1ccc(N=c2c([N+](=O)[O-])nn(-c3cccc(Cl)c3)n2O)cc1F	-	-	-	-
CCOc1ccccc1OCC(=O)N/N=C(\CCC(=O)O)c1ccccc1	-	-	-	59.4
N#C/C(=C(/O)C(Cl)Cl)c1nnc2n1CCCCC2	-	-	-	-
Cc1c(Cl)cccc1NC(=O)CSc1nnc(C)c(=O)[nH]1	-	-	-	-
COc1cc(Br)c(/C=C2\C(=O)N(c3ccccc3)N=C2C)cc1OC	-	-	-	-
COCCCNC(=O)/C(C#N)=C/c1c(Oc2cc(C)cc(C)c2)nc2c(C)cccn2c1=O	-	-	-	33.0
COC(=O)C1=CN(Cc2ccc(OC)cc2)C=C(C(=O)OC)C1c1ccccc1F	-	1.9	-	-
O=C(N/N=C/c1ccc(O)c(O)c1O)c1cccs1	-	-	54	-
CCOc1cc(/C=C2/C(=N)N3N=C(CC)SC3=NC2=O)cc(Cl)c1OCCOc1ccc(C)cc1C	-	-	-	-
CN1CCN(c2ncn(-c3ccc(Nc4nccc(-c5cc(C#N)cc(N6CCC(O)CC6)c5)n4)cc3)n2)CC1	-	-	-	42.4
COc1ccccc1-c1cnc2c(NC3CCC(O)CC3)nccn12 (stereo not given)	-	-	-	50
Cc1cc(C)nc(N/N=C/c2ccc(O)c(O)c2O)n1	-	-	52	-
Cc1cccc(-n2ncc3c(N4CCOCC4)ncnc32)c1	-	-	-	93
c1csc(-c2cn3nc4c(nc3n2)CCCC4)c1	-	-	-	33.6
Cc1ccc(Cl)cc1N1CCN(c2c(-c3ccc4c(c3)OCC(=O)N4)c(=O)c2=O)CC1	-	-	-	61.1
O=C(Cc1ccc(-n2cccc2)cc1)NCc1cccs1	-	-	-	45
COc1cc(C2C=C(c3cccc(NC(C)=O)c3)Nc3ncnn32)cc(OC)c1OC (stereo not given)	-	-	-	52
Cc1ccc(-c2noc(-c3ccc(O)cc3)n2)cc1	-	-	-	74
O=c1c(=NNc2ccccc2Cl)c(=O)c2ccccc12	-	-	-	58
SMILES	GPR151 ag	FBW7 act	MITF primary	TEAD-YAP inh
COc1ccc(C(=O)N/N=C\c2ccc(Br)cc2)cc1OC	-	-	-	40
CCN1CCN(C(c2nnnn2CCOC)C(C)C)CC1 (stereo not given)	-	-	-	-
O=C1Nc2cc(C(=O)N3CCN(Cc4ccc5c(c4)OCO5)CC3)ccc2NC1CSCc1ccc(F)cc1 (stereo not given)	-	-	-	48
CCOCCOC(=O)c1[nH]c2c(c1C)C(=O)CC(c1cccs1)C2 (stereo not given)	-	-	-	54
Cc1c2cnc3nn(-c4ccccc4)c(=O)c-3cc2c(C)n1-c1ccccc1	-	-	-	85
Cc1ccc(NC(=O)c2cccc([N+](=O)[O-])c2)c(C(=O)O)c1	-	-	-	-
Cc1cccc(C(=O)Nc2ccc(-c3nc4cccnc4s3)cc2)c1	-	-	-	-

Screens deposited in PubChem by The Scripps Research Institute Molecular Screening Center.
